Only some compounds are listed: those with a hit (about 6.1% of all), similar ones and a draw of the others.
D1 agonist = agonists of human D1 dopamine receptor; AID 504660; activation, % at 2 µM; 360,000 tested, 1% active; HEK293 T-REx D1 cells, calcium flux, agonist mode; P21728; in the data active = activation above about 30%
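Tetracycline-induced HEK293 TREx D1 cells, force-coupled to calcium signalling, were dye-loaded with a no-wash calcium kit. Compound was pin-added after a 10 s baseline. Fluorescence was read kinetically at 1 cycle/s for 180 s, with calcium rises flagged as agonism.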
D1 antag = antagonists of human D1 dopamine receptor; AID 504652; 360,000 tested, 3.2% active; activity change, negative = inhibition, % at 10 µM; P21728; HEK293 TREx D1 cells, calcium flux, dopamine EC80; hits give low values; in the data active = activity change below about -30%
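Allosteric or orthosteric antagonism assessed as attenuation of the calcium response to EC80 dopamine, added 180 s after compound, in induced HEK293 Trex D1 cells loaded with no-wash calcium dye.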
D1 PAM = potentiators of human D1 dopamine receptor; P21728; HEK293 TREx D1 cells, calcium flux, dopamine EC20 potentiation; potentiation, % at 10 µM; 360,000 tested, 0.036% active; in the data active = potentiation above about 30%
DRD3 agonist = agonists of human D3 dopamine receptor; P35462; D3R DiscoveRx beta-arrestin cells, luminescence, 90 min; max activation, %; 410,000 tested, 0.58% active; AID 652048; in the data active = max activation above about 30%
Target sequence (P35462 whole entry, looked up): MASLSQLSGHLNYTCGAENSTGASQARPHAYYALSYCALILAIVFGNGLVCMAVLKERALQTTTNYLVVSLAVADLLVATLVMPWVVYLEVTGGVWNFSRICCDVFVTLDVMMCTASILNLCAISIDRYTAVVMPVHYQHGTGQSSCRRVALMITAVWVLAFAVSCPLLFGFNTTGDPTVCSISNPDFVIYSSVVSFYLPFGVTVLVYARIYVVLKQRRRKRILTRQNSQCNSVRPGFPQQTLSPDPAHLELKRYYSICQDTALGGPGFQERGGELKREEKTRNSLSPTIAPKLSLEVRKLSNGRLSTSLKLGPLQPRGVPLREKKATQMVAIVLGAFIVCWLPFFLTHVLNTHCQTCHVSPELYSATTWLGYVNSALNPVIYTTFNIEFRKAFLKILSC
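Agonist mode: compounds and dopamine controls were applied to plated cells for 90 min at 37 degrees C after an overnight attachment at 1500 cells/well. Luminescent read-out followed 30 - 60 minutes at room temperature with DiscoveRx detection reagent.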
D3 antag = antagonists of human D3 dopamine receptor. P35462. D3R cells, DiscoveRx beta-arrestin luminescence, antagonist mode; hits give low values. max response, negative = inhibition, %. 360,000 tested, 2.5% active. AID 652054; in the data active = max response below about -50%; inconclusive = no clear call, values can overlap the other calls
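Cells plated overnight at 1500 cells/well, then exposed to library compounds with dopamine controls for 90 minutes at 37 degrees C. DiscoveRx reagent added for 30–60 minutes at room temperature; luminescence read, quantitative HTS format.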
Numbers stand for hits; i = inactive; ? = inconclusive; nt = no result shown.

SMILES	D1 agonist	D1 antag	D1 PAM	DRD3 agonist	D3 antag
COCCNC(=O)c1ccc2c3n(nc2c1)-c1ccc(C)cc1CO3	i	i	i	i	i
Cc1ccc(CNC(=O)c2cc(Sc3ccc(F)cc3F)nc3ccccc23)cc1	i	i	i	i	nt
CCn1c(=N)n(CC(=O)c2ccc(Br)s2)c2ccccc21	i	i	i	i	i
Cc1cccc(-c2noc(-c3ccc4c(c3)OCO4)n2)c1	i	-45.5	i	i	i
CCOc1cc(OCC)c(C(=O)CCC(=O)O)cc1OCC	nt	nt	nt	i	nt
COc1cccc(-c2csc(N3CCN(C(=S)NCC(C)C)CC3)n2)c1	i	i	i	i	i
CCCSCCCNC(=O)C1CCN(C(=O)c2cnn(-c3ccccc3)c2-n2cccc2)CC1	i	i	i	i	nt
CCOC(=O)C1(Cc2ccccc2C(F)(F)F)CCN(C(C)CSC)CC1 (stereo unspecified)	i	i	i	i	-54
COc1ccc(C(=O)N(Cc2ccc(C(C)C)cc2)C2CCS(=O)(=O)C2)cc1 (stereo unspecified)	i	i	i	i	nt
CCN(CC)CCNC(=O)c1c(C)n(-c2ccccc2)c2cc(Br)c(OC)cc12	i	i	i	i	-65
Oc1ccc(N=Nc2n[nH]c(-c3ccc(Br)cc3)n2)cc1	i	-39	i	i	i
O=C(CNC(=O)c1ccc([N+](=O)[O-])cc1)OC(C(=O)Nc1cc(C(F)(F)F)ccc1Cl)c1ccccc1 (stereo unspecified)	i	i	i	nt	nt
CCCCN(C)CCCNC(=O)Cn1nc(CC)n2c(cc3sc(C)cc32)c1=O	i	i	i	i	nt
Cc1csc(SCc2nnc(-c3ccccc3Br)o2)n1	i	i	i	i	i
CCC1(c2ccc(F)cc2)NC(=O)N(CC(=O)N2CCc3ccccc32)C1=O (stereo unspecified)	58	i	nt	i	i
COc1ccc(C(=O)NCCOc2cccc(Oc3ccccc3)c2)cc1OC	i	-43.7	i	i	i
CN1CCN(Cc2nnc(-c3ccccc3)o2)CC1	i	i	i	i	i
CCOC(=O)C1=C(CN2CCN(c3ccccc3OC)CC2)NC(=O)NC1c1ccccc1 (stereo unspecified)	i	-32	i	i	nt
CCOC(=O)N1CCc2c(sc3c2c(=O)n(CCc2ccccc2)c(=O)n3Cc2cc(C)ccc2C)C1	i	-51	i	i	nt
Cc1cn([C@H]2C[C@H](O)[C@@H](/C=C/C(=O)NCCc3cccnc3)O2)c(=O)[nH]c1=O	nt	nt	nt	58.9	i
O=S(=O)(c1ccccc1Oc1ccc(Cl)cc1Cl)N1CCCCC1	i	-47	i	i	i
COc1ccc(CN2CCN(c3ccccn3)CC2)cc1OCc1ccccc1	i	i	i	i	-69
CS(=O)(=O)NCCNc1ncc(C(F)(F)F)cc1Cl	i	-32	i	i	i
O=C1c2ccccc2C(=O)N1CCCCSc1nnnn1-c1ccccc1	71.1	-30.3	i	i	i
CCCCN(CC)CCNC(=O)C1c2cc(OC)c(OC)cc2C(=O)N2CCc3ccccc3C12 (stereo unspecified)	i	i	i	i	-76.3
SMILES	D1 agonist	D1 antag	D1 PAM	DRD3 agonist	D3 antag
O=C(C1=NN(c2ccccc2)C2C(=O)N(c3ccccc3)C(=O)C12)c1ccccc1 (stereo unspecified)	324.3	-31.5	i	i	i
CC(C)CNc1nc(NC(C)(C)C)nc(Oc2ccc(=O)n(-c3ccccc3)n2)n1	i	i	i	i	nt
O=C(Nc1ccc(Cl)cc1)Nc1nc(-c2ccccc2O)cs1	i	-37	i	i	i
CCC(=O)c1ccc(OCC(O)CNCc2ccc(F)cc2)cc1 (stereo unspecified)	i	i	i	i	i
O=C(Cc1csc2nc(-c3ccccc3)cn12)NCc1ccc(F)cc1	i	i	i	i	nt
O=S(=O)(O)c1cc(O)c2c(O)c(N=Nc3cc(Cl)ccc3O)c(S(=O)(=O)O)cc2c1	i	i	i	i	-61
CCN1CCN(C(=S)c2ccc(Cl)cc2)CC1	i	i	i	i	-69
Cc1nc2sc(C(=O)Nc3ccc(F)cc3)c(N)c2c(-c2ccc(Br)cc2)c1C(=O)Nc1ccc(Cl)cc1	i	i	i	i	nt
Cc1c(Cl)cccc1-n1ncc(C(=O)N2CCC(C)CC2)c1C1CCN(C(=O)OC(C)(C)C)CC1	i	i	i	i	nt
NS(=O)(=O)c1ccc(Nc2nc(-c3cccc([N+](=O)[O-])c3)cs2)cc1	i	-31	i	i	i
Cc1csc(SCCn2c(N3CCN(c4ccccc4)CC3)nc3c2c(=O)[nH]c(=O)n3C)n1	i	-63.7	i	i	i
c1ccc(OCCCN2CCCC2)cc1	i	i	i	i	?
CC1=C(C(=O)Nc2cccc(C(F)(F)F)c2)C2(CCN(C(C)C)CC2)OC1=O	i	i	i	i	nt
O=C(CCCN1C(=O)c2ccccc2C1=O)Oc1ccc(F)cc1	i	-32	i	i	i
Oc1ccc(-c2nc(-c3ccccc3)c(-c3ccc(Br)cc3)[nH]2)cc1	i	i	i	i	nt
COc1cc(/C=N/NC(=O)c2sc3ccccc3c2Cl)ccc1OC(=O)c1ccc([N+](=O)[O-])cc1	i	-38	i	i	i
CCOc1ccc2nc(N3CCCC(C(=O)Nc4ccccc4CC)C3)sc2c1 (stereo unspecified)	i	i	i	i	nt
Cc1occc(=O)c1OC(=O)Nc1ccc(Cl)c(Cl)c1	i	-47	i	i	i
N#Cc1ccc(/C=C/C(=O)c2ccccc2)cc1	i	i	i	i	-69.7
Oc1ccc(CN2CCCCC2)c2cccnc12	i	i	i	i	?
O=C(O)c1ccccc1C(=O)c1ccc(Br)s1	i	-34.5	i	i	i
COc1ccc(CNCCC(c2ccc3c(c2)OCO3)c2ccccc2OC)cc1 (stereo unspecified)	80	i	i	i	nt
COc1ccc(NC2=NCC(Cc3ccc(Br)cc3)S2)cc1 (stereo unspecified)	32	i	i	i	?
O=C(CC(C(=O)c1ccccc1)c1ccccc1)c1ccccc1 (stereo unspecified)	nt	nt	nt	i	i
O=C1CCCCc2cc(O)c(O)cc21	nt	nt	nt	52	i
SMILES	D1 agonist	D1 antag	D1 PAM	DRD3 agonist	D3 antag
COc1ccccc1NC(=O)C1=C(C)Nc2nc(SCc3ccc(Cl)cc3)nn2C1c1ccccc1Cl (stereo unspecified)	i	i	i	i	nt
Fc1ccc(N2CCN(Cc3nnc(-c4ccccc4Cl)o3)CC2)cc1	i	i	i	i	nt
COc1cccc(NC(=O)CSc2nnc3[nH]c(=O)cc(-c4ccccc4)n23)c1	i	nt	i	i	nt
COc1ccc(C(=O)NCC(=O)OCC(=O)NCc2ccc3c(c2)OCO3)cc1	nt	nt	nt	i	i
CCCOC(=O)CCCCCCCCC(O)CN1CCCCC1 (stereo unspecified)	54	-56	i	i	i
O=C(Nc1nc2c(s1)CN(Cc1ccccc1)CC2)C1CCC1	i	i	i	i	i
CCO[C@@H]1OC(C(=O)NC2CC2)=C[C@H](c2ccc(Br)cc2)[C@H]1CCCO	i	i	i	i	i
CCCNC(=O)Cn1nc(-c2ccc(C)c(C)c2)c2cnc3ccc(OC)cc3c21	i	i	i	i	nt
O=C(CC1NCCc2ccccc21)Nc1ccc(Oc2ccccc2)cc1 (stereo unspecified)	i	i	i	i	?
CC1=NOC(=O)/C1=C\c1ccc(-c2cccc(Cl)c2)o1	i	-51	i	i	i
